Bioassay records deposited in PubChem BioAssay by National Center for Advancing Translational Sciences (NCATS).
Shiga inhibitor: inhibitors of Shiga toxin in Vero cells; Vero cells, Shiga toxin protein synthesis inhibition reporter; inhibition, % at 38.7 µM; hit rate 9.2% among 290,000; AID 2315; in the data active means inhibition mostly above about 28%, no sharp cut-off; inactive means mostly below about 43%
SARS PLP yeast: SARS-CoV PLP inhibition in yeast; S. cerevisiae expressing SARS-CoV PLpro, growth rescue; Potency, µM (doses to about 32.9 µM), actives largely listed as activators; hit rate 0.19% among 330,000; further: nearly all actives have a fitted effect of over 55% in size
NS1 inh: inhibitors of influenza NS1 protein function; Potency, µM (highest dose often 46.1 µM); hit rate 0.4% among 270,000; AID 2326; further: actives are rising curves; nearly all actives have a fitted effect of over 50% in size
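Compounds were scored for reversing the slow growth caused by influenza A NS1 in S. cerevisiae, measured by optical density at 600 nm. Assay medium contained 2% galactose at pH 6.0; NS1-free yeast of the same strain were the positive control.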
Cycloheximide cs: counter-screen for Shiga toxin inhibitors: cycloheximide protein synthesis inhibition. hit rate 12% among 300,000. cell reporter, cycloheximide protein synthesis inhibition counterscreen. max response, %. AID 2314; in the data active means max response mostly above about 13%, no sharp cut-off; inactive means mostly below about 14%; further: read at 38.3 µM for the half of the compounds with a filed dose
TbPYK inhibitor: T. brucei pyruvate kinase inhibition; Q57TT1; Potency, µM (highest dose often 76.8 µM), most hits filed as inhibitors; TbPYK enzyme, Kinase-Glo Plus ATP luminescence, 45 min; hit rate 0.12% among 410,000; active means well fitted curve in the direction sought with a large enough effect; inconclusive means small, poorly fitted or top-dose-only effect, or another doubt; inactive means no such curve, though single readings can be large; an effect the other way counts as inactive or inconclusive; further: nearly all actives have a fitted effect of over 50% in size
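Readout: single end-point luminescence (Kinase-Glo Plus, 10 min). Reaction conditions were TbPYK/substrate plus 130 uM ADP, 45 min at RT, pH 7.2 TEA buffer. No-enzyme wells served as controls, and data were normalized before concentration-response fitting.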
LmPK inh: LmPK (Leishmania mexicana) enzyme inhibition. Q27686. purified LmPK, Kinase-Glo ATP luminescence, 1 h. Potency, µM (highest dose often 57.5 µM), actives largely listed as inhibitors. hit rate 0.37% among 290,000; active means well fitted curve in the direction sought with a large enough effect; inconclusive means small, poorly fitted or top-dose-only effect, or another doubt; inactive means no such curve, though single readings can be large; an effect the other way counts as inactive or inconclusive
Target sequence (Q27686 whole entry, looked up): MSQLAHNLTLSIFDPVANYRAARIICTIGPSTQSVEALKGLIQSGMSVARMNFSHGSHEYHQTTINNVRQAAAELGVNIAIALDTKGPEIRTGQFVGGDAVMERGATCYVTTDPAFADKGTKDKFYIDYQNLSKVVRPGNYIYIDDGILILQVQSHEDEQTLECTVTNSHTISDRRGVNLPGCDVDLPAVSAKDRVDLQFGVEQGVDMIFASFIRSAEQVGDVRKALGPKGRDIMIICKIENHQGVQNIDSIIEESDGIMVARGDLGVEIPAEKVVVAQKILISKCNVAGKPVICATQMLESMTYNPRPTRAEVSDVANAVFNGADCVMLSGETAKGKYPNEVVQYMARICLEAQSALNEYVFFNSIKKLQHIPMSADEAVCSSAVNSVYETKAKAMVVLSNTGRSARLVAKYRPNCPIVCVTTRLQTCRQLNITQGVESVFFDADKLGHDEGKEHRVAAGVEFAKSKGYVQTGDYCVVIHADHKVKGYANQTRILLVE
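Purified LmPK (0.1 nM) with 0.5 mM PEP and 0.1 mM ADP in imidazole buffer pH 7.2 with MgCl2/KCl, 1 h at room temperature. ATP formed was read by luciferase luminescence and normalized to no-enzyme and uninhibited controls.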
A number is an active result; n = inactive; u = inconclusive; x = no result shown. Many of the other results were omitted from the sample, so hits are more common in it than they were. Unless noted, the call rests on the fitted dose curve.

SMILES | Shiga inhibitor | SARS PLP yeast | NS1 inh | Cycloheximide cs | TbPYK inhibitor | LmPK inh
Cc1nc(NCCc2ccccc2)sc1C(=O)N(C)C | 57.6 | n | n | 36.5 | n | n
Cc1sc(NC(=S)Nc2ccc(F)cc2)c(C(N)=O)c1C | n | n | n | n | n | n
CCc1ccccc1NC(=O)c1ccc(-c2csc(C)n2)cc1 | 53 | n | n | 27 | n | n
CC1(C(=O)NS(=O)(=O)c2cccc(C#N)c2)CCN1C(=O)CCC1CCCC1 (centres undefined) | x | x | x | x | n | x
COc1cccc(C(=O)NC(=S)Nc2ccccc2N2CCCCC2)c1 | n | u | u | n | n | n
COc1cccc(/C=N/Nc2snc(SC)c2C#N)c1 | 67 | n | n | 27 | u | n
CCc1ccc(C(=O)c2cncc(Br)c2)cc1 | 48.7 | x | n | 35.2 | n | n
Cc1ccc(-c2ccc(=O)n(CCC(=O)NCCc3ccccc3)n2)cc1 | x | x | x | x | n | x
N#Cc1cccc(C(=O)Nc2cc(S(=O)(=O)N3CCOCC3)ccc2N2CCCC2)c1 | x | n | x | x | n | x
COC(=O)c1ccccc1CSc1nsc(/C=C/N(C)C)c1C#N | n | n | n | n | u | n
CN(C)c1ccc(NC(=O)CN2CCN(CC(=O)Nc3ccc(F)cc3)CC2)cc1 | n | n | n | 19.2 | n | n
O=C(CSc1nc2c([nH]c3ccccc32)c(=O)n1-c1cccc(Cl)c1)N1CCCC1 | x | x | x | x | n | x
Cc1[nH]nc(N)c1N=Nc1ccc(Br)cc1 | 40.8 | n | n | 28.8 | x | n
C/C(=N\NC(=O)c1cnccn1)c1ccc([N+](=O)[O-])cc1 | n | n | n | 20 | n | n
CCc1ccc2nc(N)sc2c1 | 75 | n | n | 39 | n | n
CN1CCN(/N=C/c2cccc(Cl)c2Cl)CC1 | 41.2 | n | n | 28.7 | n | n
O=C(NCc1ccc(Cl)cc1)c1ccc(-c2ccccc2C(F)(F)F)o1 | n | n | n | n | n | n
CC1(c2ccc(Cl)cc2Cl)NC(=O)N(CC(=O)Nc2ccc3[nH]c(=O)[nH]c3c2)C1=O (centres undefined) | x | n | x | x | n | x
CCc1ccc(NC(=O)C(=O)NCc2ccccn2)cc1 | 60 | n | n | 24 | n | n
COc1ccc(Cc2nc(-c3cccc(C)c3)no2)cc1 | 112 | u | n | 52 | n | n
Cn1cccc1/C=C(/C#N)C(N)=S | n | n | n | n | n | n
Cc1cc(C(c2nnnn2Cc2ccccc2)N2CCOCC2)c(C)n1-c1ccc2c(c1)OCO2 (centres undefined) | 41.6 | n | n | 17.8 | n | n
O=C(Nc1nnc(-c2cccs2)s1)C1CC1 | n | n | n | n | n | n
CCOC(=O)c1ccc(NC(=O)CCC2COc3ccccc3O2)cc1 (centres undefined) | n | n | n | n | n | n
Cc1c(C(=O)Nc2nc(-c3ccc(F)cc3)ns2)oc2ccc(Br)cc12 | x | x | x | x | n | x
SMILES | Shiga inhibitor | SARS PLP yeast | NS1 inh | Cycloheximide cs | TbPYK inhibitor | LmPK inh
O=C(NCCc1ccc2c(c1)OCCO2)c1ccccc1F | 91.4 | n | n | 69.7 | n | n
CCNc1nc(NCC)nc(N/N=C/c2ccc(N(C)C)cc2)n1 | n | n | x | n | n | n
Cc1cccc(-n2c(/C=C/c3c(C)[nH]c4ccccc34)nc3ccccc3c2=O)c1 | x | x | x | x | n | x
CC(C)C[C@H](NC(=O)[C@H](CC(C)C)NC(=O)[C@H](Cc1ccccc1)NC(=O)[C@@H](N)CO)C(=O)N[C@@H](CCCN=C(N)N)C(=O)N[C@@H](CC(N)=O)C(=O)O | n | x | x | n | x | x
COc1ccc(Nc2nc3ccccc3s2)cc1 | n | n | n | 50 | n | n
Cc1cc(/C=N\NC(=O)COc2cccc3cccnc23)c(C)n1-c1ccccc1 | 63.9 | n | n | 30.6 | n | n
O=C1CCC(=O)N1OCCCCOc1ccccc1 | n | n | n | 11.8 | n | n
CC(=O)NS(=O)(=O)c1ccc(NC(=O)c2ccccn2)cc1 | n | n | x | n | n | n
NC(=O)c1sc2nc3c(cc2c1N)CCC3 | 48 | n | x | 22 | n | n
Clc1ccc(CSc2ccc(-c3cccs3)nn2)cc1 | x | x | x | x | n | x
Nc1c(O)ccc2c1C(=O)c1ccccc1C2=O | n | n | n | 11.8 | u | 14.1µM
Nc1c(-c2ccc(Cl)cc2)cnn1-c1cc(C(F)(F)F)cc(C(F)(F)F)c1 | n | n | n | n | n | n
O=C(O)c1ccccc1C(=O)NNc1ccc(Cl)cc1 | 49.2 | n | n | 11.4 | n | n
FC(F)(F)c1cc(Cl)c2nc(-c3ccccc3)c(Cc3ccsc3)n2c1 | x | x | x | x | n | x
Cc1cccc(N2CCN(C(=O)/C=C/c3cccs3)CC2)c1C | 64.2 | n | x | 43.5 | n | n
CC1CCCCC12NC(=O)N(CC(=O)OCc1cccc(F)c1)C2=O (centres undefined) | x | n | x | x | n | x
CCn1c2ccccc2c2cc(NC(=O)CN(C)CC(=O)Nc3ccc(N4CCOCC4)cc3)ccc21 | n | n | n | n | n | n
Cc1ccc(C)c(N2CCN(C(=O)Cn3cnc4onc(-c5ccc(F)cc5)c4c3=O)CC2)c1 | x | x | x | x | n | x
N=c1sc2ccccc2n1CCS (tested in a mixture with another compound) | x | x | n | x | x | x
CCCCCN1CC(O)=C(c2nc3ccccc3[nH]2)C1=N | n | n | x | 35.9 | n | n
CC(C)OC(=O)c1sc2nc(-c3ccccc3)ccc2c1N | 143.5 | n | n | 66.1 | n | n
COc1ccc(-n2ncc3c(NCc4cccs4)ncnc32)cc1 | 145 | n | n | 38 | n | n
Cc1csc(NC(=O)c2oc3ccccc3c2C)n1 | x | n | x | x | n | x
O=c1oc(CCCO)cc2ccccc12 | x | n | x | x | n | x
